Molecules are shown by their SMILES. Among all 310,000 compounds or so, about 14,000 (4.5%) showed an effect of 50% or more. The effect is printed as a negative number. Shown is part of a subset that was picked to be rich in strong results.
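Also: peak tail current of the secondary pulse compared with the same well before compound.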

The target of the assay is human ether-à-go-go-related gene (hERG) potassium channel (human, UniProt Q12809). The experiment in a line: primary screen, population patch clamp on CHO cells stably expressing hERG; higher = less effect of the substance.
Sequence of human ether-à-go-go-related gene (hERG) potassium channel (Q12809 whole entry, looked up): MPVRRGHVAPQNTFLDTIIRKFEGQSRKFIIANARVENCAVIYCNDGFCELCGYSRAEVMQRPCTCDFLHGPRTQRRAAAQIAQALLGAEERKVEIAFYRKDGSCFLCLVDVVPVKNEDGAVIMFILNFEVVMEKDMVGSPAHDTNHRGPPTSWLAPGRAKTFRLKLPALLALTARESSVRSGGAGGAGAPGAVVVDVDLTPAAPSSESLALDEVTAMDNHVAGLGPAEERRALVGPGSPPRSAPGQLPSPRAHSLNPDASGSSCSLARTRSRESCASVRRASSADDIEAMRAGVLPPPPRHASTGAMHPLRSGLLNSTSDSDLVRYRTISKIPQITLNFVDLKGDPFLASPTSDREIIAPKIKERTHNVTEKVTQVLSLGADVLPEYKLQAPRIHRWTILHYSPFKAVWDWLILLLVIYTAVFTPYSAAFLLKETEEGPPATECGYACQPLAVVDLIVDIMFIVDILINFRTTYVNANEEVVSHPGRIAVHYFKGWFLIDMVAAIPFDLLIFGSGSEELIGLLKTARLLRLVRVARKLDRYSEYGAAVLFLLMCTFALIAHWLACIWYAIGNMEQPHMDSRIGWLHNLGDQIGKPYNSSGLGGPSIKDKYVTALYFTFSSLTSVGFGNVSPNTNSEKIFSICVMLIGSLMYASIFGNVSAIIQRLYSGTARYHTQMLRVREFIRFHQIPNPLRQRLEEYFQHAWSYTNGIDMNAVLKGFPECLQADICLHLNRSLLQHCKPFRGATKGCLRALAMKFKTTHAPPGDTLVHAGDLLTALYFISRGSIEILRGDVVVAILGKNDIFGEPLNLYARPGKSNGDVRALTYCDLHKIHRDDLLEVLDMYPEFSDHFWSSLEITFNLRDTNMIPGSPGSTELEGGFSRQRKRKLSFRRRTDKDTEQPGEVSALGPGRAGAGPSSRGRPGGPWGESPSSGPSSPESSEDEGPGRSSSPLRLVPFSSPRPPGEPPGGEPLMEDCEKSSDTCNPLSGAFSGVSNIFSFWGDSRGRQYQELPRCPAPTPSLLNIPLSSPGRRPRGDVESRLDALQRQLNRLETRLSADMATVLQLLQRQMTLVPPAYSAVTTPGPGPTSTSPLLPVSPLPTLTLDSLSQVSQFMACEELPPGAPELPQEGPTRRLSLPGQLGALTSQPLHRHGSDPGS
In the case of `O=C(Nc1ccc2c(c1)OCO2)c1nn(-c2ccccc2)c(=O)c2ccccc12`, the “hERG current change (%, negative = inhibition) at 10uM” value was 11%.
As for `COC(=O)CC1=C(C(=O)OC)C2(C(=O)N(C)c3ccccc32)C(C#N)=C(N)O1` (stereo not shown), the figure is 14.7%.
As for `COc1ccccc1OCc1ccc(C(=O)Nc2ccccc2)cc1`, the “hERG current change (%, negative = inhibition) at 10uM” value was 11.1%.
On to `O=C(C(=O)N1CCOCC1)c1cn(Cc2ccc(F)cc2)c2ccccc12`, for which the “hERG current change (%, negative = inhibition) at 10uM” value was determined as -32%.
For `CC(C)OC(=O)c1sc2nc(-c3ccccc3)ccc2c1N`, the “hERG current change (%, negative = inhibition) at 10uM” value is recorded as 16.7%.
Turning to `CCOCCCNC(=O)C(c1ccc(Cl)cc1)N1CCN(C(=O)c2ccco2)CC1` (stereo not shown), the “hERG current change (%, negative = inhibition) at 10uM” value is given as -0.366%.
As for `COc1ccc(NC(=O)CSc2nnc(Cc3cccn3C)n2-c2ccc(OC)cc2)cc1`, the figure is -21.2%; as for `COc1ccc2c(c1OC)C(=O)OC2C1c2c(cc3c(c2OC)OCO3)CCN1C.Cl` (stereo not shown), -1.88%; as for `COc1cccc(OC)c1OCCCCCCN1CCN(C)CC1.Cl`, 8.54%.
For the compound `O=C(Nc1ncc(Cc2ccccc2)s1)C1COc2ccccc2O1` (stereo not shown), the “hERG current change (%, negative = inhibition) at 10uM” value is on record as -0.581%.
For the compound `O=C(Nc1ccc(C(=O)N2CCCC2)cc1)c1ccccc1Br`, the “hERG current change (%, negative = inhibition) at 10uM” value is recorded as 19.8%.
As for `Cc1sc2ncnc(OCC(=O)N3CCN(S(=O)(=O)c4ccccc4)CC3)c2c1C`, the “hERG current change (%, negative = inhibition) at 10uM” value was determined as -2.31%.
Then `COc1ccccc1OCC(=O)Nc1cc(S(=O)(=O)N2CCCCC2)ccc1N1CCCCC1`, with 2.21%; and `Cl.O=C(CCCN1CCC(O)(c2cccc(C(F)(F)F)c2)CC1)c1ccc(F)cc1`, with -75.6%.
Regarding `CC1c2c([nH]c3ccccc23)CCC1C(=O)O` (stereo not shown), the “hERG current change (%, negative = inhibition) at 10uM” value is 22.4%.
As for `Cc1ccc(Cl)cc1NC(=O)COC(=O)C1CC1`, the figure is -5.31%.
Then `COc1ccc(OCCOCC(O)CN2CCOCC2)cc1.Cl` (stereo not shown), with 4.55%.
Then `COc1ccc(CNC(=O)C(c2ccc(C)o2)N(C(=O)c2csnn2)c2ccc(C(C)C)cc2)cc1` (stereo not shown), with -42.9%; and `COC(=O)Nc1ccc(S(=O)(=O)N2CCC(C(=O)N(C)C3CCCCC3)CC2)cc1`, with 9.22%; and `O=C(Nc1nccs1)C(c1ccccc1)N1CCCC1` (stereo not shown), with -7.89%.
Regarding `CCCNC(=O)C(Cc1cccc(OC)c1)NC(=O)c1ccc(C#N)cc1` (stereo not shown), the “hERG current change (%, negative = inhibition) at 10uM” value was -7.8%.
Then `CC(NC(N)=O)C(=O)OCC(=O)c1ccc(-c2ccccc2)cc1` (stereo not shown), with 10.8%.
On to `O=C(CSc1nc(=O)n(CCCN2CCOCC2)c2c1CCCC2)Nc1ccc(Cl)cc1`, for which the “hERG current change (%, negative = inhibition) at 10uM” value is reported as -77.7%.
`Cn1nc(C(=O)N2CCN(C(c3ccccc3)c3ccccc3)CC2)c2ccccc2c1=O`: the “hERG current change (%, negative = inhibition) at 10uM” value was -35.2%.
In the case of `CCOc1cc(-c2nc3cc(C)ccn3c2NCC2CCCO2)ccc1O` (stereo not shown), the “hERG current change (%, negative = inhibition) at 10uM” value is recorded as -72.2%.
Then `O=C(c1ccco1)N1CCN(c2ccc([N+](=O)[O-])cc2Cl)CC1`, with -71.4%; and `CCCn1c(SCCC(=O)O)nc2ccccc21`, with 8.62%; and `CCOC(=O)c1ccc(NC(=O)CSc2nc(=O)n3cccc(C)c3n2)cc1`, with -21.9%.
For `Cc1noc(C)c1COc1cccc(C(=O)Nc2ccc3c(c2)OCO3)c1`, the “hERG current change (%, negative = inhibition) at 10uM” value is reported as 9.81%.
As for `CSC(=Nc1ccc(Cl)cc1)N[n+]1ccccc1.[I-]`, the figure is -58.8%; as for `CCN1CCCC1CNC(=O)c1cc2c(-c3ccc(Cl)cc3)nn(C)c2s1` (stereo not shown), -62.4%; as for `O=C1NCCCC1C(=O)N/N=C/c1ccccc1` (stereo not shown), -4.35%.
As for `CC1CCCN(C(=O)CCc2ccccc2)C1` (stereo not shown), the “hERG current change (%, negative = inhibition) at 10uM” value was -5.7%.
As to `O=C(COc1ccccc1)N1CCN(c2ncccn2)CC1`, the “hERG current change (%, negative = inhibition) at 10uM” value was 10.5%.
Then `O=C(/C=C/c1ccc(Cl)cc1)NC1CC2CCC1C2` (stereo not shown), with -53.1%; and `CCc1ccc(NC(=O)CSc2nnc(-c3cccs3)n2CC)cc1`, with -69.7%; and `O=C(Cc1ccccc1)NNc1c2ccccc2nc2ccccc12`, with 12.3%.
With `Cc1ccc(NC(=O)c2nc[nH]c2C(=O)N2CCN(c3ccccc3)CC2)cc1`, the “hERG current change (%, negative = inhibition) at 10uM” value is 8.53%.
Then `CCCCNc1ccc(C(=O)OCCN(C)C)cc1.Cl`, with -11.6%; and `O=C(Nc1ccc(Cl)c(Cl)c1)c1cccnc1`, with -2.86%; and `CN(C)c1cccc(C(=O)Nc2ccc(N3CCOCC3)cc2)c1`, with 2.06%.
Then `O=C1C2C3C=CC(C3)C2C(=O)N1c1n[nH]c(-c2cccnc2)n1` (stereo not shown), with 11.1%.
As for `CCOc1cc2[nH]c(=O)n(CCCN3CCN(c4ccc(OC)cc4)CC3)c(=O)c2cc1OCC`, the figure is -67.8%.
Take `COc1cc(C)ccc1OCCOCCOc1ccccc1[N+](=O)[O-]`: the “hERG current change (%, negative = inhibition) at 10uM” value was -29.5%.
Then `CCOc1ccccc1C(=O)NCC(=O)Nc1ncccc1C`, with 14%.
Then `c1ccc2c(c1)[nH]c1c(NCC3CCCO3)ncnc12` (stereo not shown), with 11%; and `Cc1oc(-c2ccccc2)nc1CS(=O)CC(=O)N1CCc2ccccc2C1` (stereo not shown), with -20.5%.
As for `O=Cc1coc2ccc3ccccc3c2c1=O`, the figure is 14.5%; as for `COc1ccc(-c2cn(CCC(=O)NCc3ccc(C)cc3)c(-c3ccncc3)n2)cc1`, -21.3%; as for `CN(Cc1nc2ccccc2c(=O)[nH]1)Cc1cc(=O)oc2ccc3ccccc3c12`, -10.1%.
On to `Cc1c(Cl)ccc2c1NC(=O)C21NC(CCC(N)=O)[C@H]2C(=O)N(c3ccc(Cl)cc3)C(=O)[C@H]21` (stereo partly shown), for which the “hERG current change (%, negative = inhibition) at 10uM” value worked out at 7.5%.
As for `CCOC(=O)C1=C(c2ccccc2)NC(SCC(=O)NC2CCCCC2)=C(C#N)C1c1ccco1` (stereo not shown), the figure is -1.35%.
As for `Cc1ccc(C(=O)N/C(=C\c2ccccc2)C(=O)NCCN2CCOCC2)cc1`, the figure is -62.4%; as for `C=CCn1cc(C(=O)NCCCN(CC)CC)c(=O)c2cc(S(=O)(=O)N3CCC(C)CC3)ccc21`, -53.7%; as for `CCCCCCN1C=CC(=C2C(=O)c3ccccc3C2=O)C=C1`, 10.5%.
As to `CN(CC(=O)Nc1ccccc1C(F)(F)F)C(=O)C1CCN(C(=O)c2ccc(Cl)cc2)CC1`, the “hERG current change (%, negative = inhibition) at 10uM” value was -31.8%.
As for `CCn1c(SCc2nc3ccccc3s2)nnc1-c1cccs1`, the figure is -60%; as for `Cc1oc(-c2ccccc2Cl)nc1CN1CCCCC1CO` (stereo not shown), -20.5%.
Consider `Cc1ccc2c(c1)C1CN(C)CCC1N2C(=O)Nc1cccc(Cl)c1` (stereo not shown), for which the “hERG current change (%, negative = inhibition) at 10uM” value is -51.1%.
`CCN(CC)CCN1C(=O)c2ccccc2NC1c1cccc(F)c1` (stereo not shown): the “hERG current change (%, negative = inhibition) at 10uM” value is listed as -68.2%.
Regarding `CCN(CC1CCCO1)C(=O)c1cc(COc2ccc(OC)cc2Cl)on1` (stereo not shown), the “hERG current change (%, negative = inhibition) at 10uM” value was -5.59%.
Consider `CCC(c1nnnn1Cc1ccco1)N(Cc1cc2cc(OC)ccc2[nH]c1=O)C1CCCCC1` (stereo not shown), for which the “hERG current change (%, negative = inhibition) at 10uM” value is -6.37%.
For the compound `O=C(Nc1cccc(C(F)(F)F)c1)C(Sc1cccc[n+]1[O-])c1ccccc1` (stereo not shown), the “hERG current change (%, negative = inhibition) at 10uM” value is -42.7%.
As for `O=C(NCC(=O)N1CCOCC1)OCc1ccccc1`, the figure is -30.8%; as for `Cc1ccc(SCC(=O)NCc2ccco2)cc1`, 3.39%; as for `COc1ccc(NC(=O)c2cn(CCC#N)nc2-c2ccc([N+](=O)[O-])cc2)cc1`, 2.58%.
As for `CC(=O)c1ccc(N2CCN(CC(=O)N(CC(C)C)c3c(N)n(CC(C)C)c(=O)[nH]c3=O)CC2)cc1`, the figure is 10.7%; as for `N#CCc1ccc(NC(=O)c2ccc(S(=O)(=O)N3CCCC3)cc2)cc1`, 16.9%; as for `O=C(Nc1nc2ccccc2n1CCN1CCCCC1)c1ccco1`, -54.8%.
For `O=C(O)C(=O)O.O=C(c1cccc(F)c1)N1CCN(Cc2c[nH]c3ccccc23)CC1`, the “hERG current change (%, negative = inhibition) at 10uM” value is -9.05%.
Take `Cc1ccc(S(=O)(=O)N(C)CCCC(=O)Nc2ccc(F)cc2)cc1`: the “hERG current change (%, negative = inhibition) at 10uM” value was found to be -30.1%.
With `Cc1ccc(S(=O)(=O)N2CCC(=O)N(CCOC(=O)Nc3cc(C)cc(C)c3)CC2)cc1`, the “hERG current change (%, negative = inhibition) at 10uM” value was determined as -40.7%.
Then `O=C(NC1CC(=O)c2sccc21)c1ccc(Cl)cc1Cl` (stereo not shown), with -35.6%; and `C/C(CC(=O)Nc1cc(C)ccn1)=N\NC(=O)c1ccncc1`, with 19.7%; and `CCOC(=O)C1(CC2CC2)CCN(S(=O)(=O)/C=C/c2ccccc2)CC1`, with -18.4%.
Then `CCN1CCN(CCNC(=O)Cn2c(=O)c3cccn3c3ccc(F)cc32)CC1`, with -2.61%; and `Cc1ccc(CSc2ccc3nnc(-c4ccccn4)n3n2)cc1`, with -71.8%; and `FC(F)(F)c1nc(N2CCCC2)ncc1-c1nnnn1-c1ccc(Cl)cc1`, with -4.4%.
In the case of `Nc1c([N+](=O)[O-])c(=O)oc2ccccc12`, the “hERG current change (%, negative = inhibition) at 10uM” value is given as 19.1%.
On to `CN1CCN(c2ccc(-c3cccc(NC(=O)COc4ccc(Cl)cc4)c3)nn2)CC1`, for which the “hERG current change (%, negative = inhibition) at 10uM” value is given as -50.7%.
For the compound `CCc1ccc2[nH]c(=O)c(CN(CCCN3CCOCC3)C(=O)Nc3cccc(Cl)c3)cc2c1`, the “hERG current change (%, negative = inhibition) at 10uM” value is -54.1%.
Then `CCOC(=O)c1ccccc1NC(=O)C1CCN(c2ncnc3sc(C)c(C)c23)CC1`, with -11.4%; and `NC(=S)N/N=C1/CCSc2ccc3ccccc3c21`, with -23.4%.
As for `O=C(COC(=O)/C=C/c1cccc(C(F)(F)F)c1)NCCN1C(=O)CSC1=O`, the “hERG current change (%, negative = inhibition) at 10uM” value turned out to be -28.1%.
With `Cn1c(CN2CCOCC2)nc2cc(NC(=O)c3ccccc3Cl)ccc21`, the “hERG current change (%, negative = inhibition) at 10uM” value is -10.4%.
As for `Cc1ccc2c(c1)cc(CN(CCc1ccccc1)C(=O)N1CCOCC1)c1nnnn12`, the figure is -61.3%.
On to `CCc1ccc2ncc(C(=O)c3ccccc3)c(N3CCOCC3)c2c1`, for which the “hERG current change (%, negative = inhibition) at 10uM” value is -45.7%.
`Cc1cc(C(=O)OCC(=O)Nc2cccc(F)c2)c(C)n1C1CC1`: the “hERG current change (%, negative = inhibition) at 10uM” value is reported as -2.59%.

For the origin of these results see paper PMC4336329 (PLoS ONE, 2015).
